Assay results from PubChem BioAssay (Tox21).
Results filed as inconclusive are left out. A call without a number means that no potency is given here. Values without a mark were called inactive. Activity calls are given as the source filed them. The call rests on the fitted dose curve; in most records, active means well fitted activation curve with a large enough effect in the repeat runs; inconclusive means weak or mixed curves; inactive means flat fitted curve, though single readings scatter.

Assay: A CellTox Green Cytotoxicity Assay to monitor cytotoxicity in HEK293 cells - 16 hour (AID 1224888); further: nearly all actives have a fitted effect of over 35% in size
Settings: CellTox Green fluorescence; series mostly up to 76.8 µM
Description: National Center for Advancing Translational Sciences [NCATS]
NIH Chemical Genomics Center [NCGC]
U.S. Environmental Protection Agency [EPA]
National Institutes of Environmental Health Sciences [NIEHS]
National Toxicology Program [NTP]
Cell-based models are critical for drug discovery. Determining the natural cytotoxic effects resulting from test compounds is an essential research activity. A CellTox Green Cytotoxicity Assay to monitor cytotoxicity in real time of continues cell culture during 40 hours of the compound treatment was used to screen Tox21 10K library compounds in Hek293 cells. CellTox Green Cytotoxicity Assay is a nonlytic, homogeneous, biofluorescent method to measure cytotoxicity in cell culture after experimental manipulation. The assay system uses a proprietary asymmetric cyanine dye that is excluded from viable cells but preferentially stains the dead cell's DNA. […] Viable cells produce no appreciable increases in fluorescence. Therefore, the fluorescence signal produced by the binding interaction with dead cell DNA is proportional to cytotoxicity.
The mixture of Hek293 cell suspension and reagents were dispensed at 600cells/6 ul/well in 1536-well tissue culture treated black solid bottom plates using a Multidrop dispenser. After the assay plates were incubated at a 37 C/5% CO2 incubator for 5 hours, 23 nL of compounds dissolved in DMSO, positive and negative controls was transferred to the assay plate by a pintool work station. The plates were incubated at 37 C for 40 hours. The fluorescence intensity were measured at 0h, 8h, 16h, 24h, 32h and 40h time points using ViewLux plate reader during compound treatment.
Potency means the concentration at half of the fitted maximal effect.

Question: Which activity change does the source give for `O=C=NCc1cccc(CN=C=O)c1` here?
Answer: The activity change was -10.6% [at 15.8 µM, active compounds read high].

Question: Which Potency does the source give for `C=CC(=O)OCCN(CC)CC` here?
Answer: The Potency was “inactive”.

Question: Which activity change does the source give for `COc1cc(C(C)C)c2c(c1)S(=O)(=O)N(COc1cc(=O)n3cccc(OCCN4CCCCC4)c3n1)C2=O` here?
Answer: The activity change was 2.2% [at 15.8 µM, active compounds read high].

Question: For `CCCCCCCCCCCCCOP(=O)(O)O`, which Potency is on record?
Answer: The Potency was “inactive”.

Question: For `CCCCCCCC/C=C\CCCCCCCC(=O)NCc1ccc(O)c(OC)c1`, which Potency is on record?
Answer: Its Potency is “inactive”.

Question: Which Potency does the source give for `O=c1cccc[nH]1` here?
Answer: The Potency was “inactive”.

Question: For `C#CC(O)CCC` (stereo not given), which Potency is on record?
Answer: Its Potency is “inactive”.

Question: For `CC(=O)Oc1ccc(C2(c3ccc(OC(C)=O)cc3)C(=O)Nc3ccccc32)cc1`, which Potency is on record?
Answer: Its Potency is “inactive”.

Question: Which Potency does the source give for `Cc1ccc2ccc3cccc4ccc1c2c34` here?
Answer: Its Potency is “inactive”.

Question: With `CC(C)(C)C1=CC(=O)C=C(C(C)(C)C)C1=O` as the molecule, how does the Potency read?
Answer: The Potency was “inactive”.

Question: With `CCCCCCCCCCCCCc1ccccc1` as the molecule, how does the Potency read?
Answer: Its Potency is “inactive”.

Question: With `OCCCS` as the molecule, how does the Potency read?
Answer: The Potency was “inactive”.

Question: Which activity change does the source give for `CCC(=O)CC(C)CC` (stereo not given) here?
Answer: Its activity change is 10.7% [at 0.29 µM, active compounds read high].

Question: For `CC(C)(c1cc(Br)c(OCCO)c(Br)c1)c1cc(Br)c(OCCO)c(Br)c1`, which Potency is on record?
Answer: Its Potency is “inactive”.

Question: For `CC(C)(C)c1cc(CCC(=O)NCCCCCCNC(=O)CCc2cc(C(C)(C)C)c(O)c(C(C)(C)C)c2)cc(C(C)(C)C)c1O`, which Potency is on record?
Answer: The Potency was “inactive”.

Question: Which Potency does the source give for `CNC(=S)NN` here?
Answer: Its Potency is “inactive”.

Question: For `CN(C)CCCN1c2ccccc2Sc2ccc(C(F)(F)F)cc21`, which Potency is on record?
Answer: The Potency was “inactive”.

Question: For `CCOC(=O)COc1ccc(C)cc1`, which Potency is on record?
Answer: Its Potency is “inactive”.

Question: For `CCCCCCCC(C)=O`, which Potency is on record?
Answer: Its Potency is “inactive”.

Question: Which Potency does the source give for `CCCCCCCCCCCC(=O)N(CC)CC` here?
Answer: Its Potency is “inactive”.

Question: For `O=Nc1ccc(NO)cc1`, which Potency is on record?
Answer: The Potency was “inactive”.

Question: For `CC1CCCNC1` (stereo not given), which Potency is on record?
Answer: The Potency was “inactive”.

Question: For `CCN1CCN(c2cc(-c3ccc(F)cc3)c3c(n2)CCCCCC3)CC1`, which activity change is on record?
Answer: The activity change was 4.21% [at 15.8 µM, active compounds read high].

Question: Which Potency does the source give for `COC(=O)CC(C)CCC=C(C)C` (stereo not given) here?
Answer: The Potency was “inactive”.

Question: For `COc1ccc2sc(C(=O)Nc3nnn[nH]3)c(OC(C)C)c2c1`, which Potency is on record?
Answer: The Potency was “inactive”.

Question: For `O=C(O)CCn1c2c(c3ccccc31)C[C@H](NS(=O)(=O)c1ccc(F)cc1)CC2`, which Potency is on record?
Answer: Its Potency is “inactive”.

Question: With `Clc1ccccc1CN1CCc2sccc2C1` as the molecule, how does the Potency read?
Answer: The Potency was “inactive”.

Question: Which Potency does the source give for `CCCCCCCCCCCCCCCC` here?
Answer: The Potency was “inactive”.

Question: For `O=C(c1ccccc1)c1cc(Cl)ccc1O`, which Potency is on record?
Answer: Its Potency is “inactive”.

Question: For `N[C@@H](CSSC[C@H](N)C(=O)O)C(=O)O`, which activity change is on record?
Answer: Its activity change is 14.4% [at 0.29 µM, active compounds read high].

Question: For `CC(C)(C)CC(C)(C)c1ccccc1O`, which Potency is on record?
Answer: The Potency was 39.1 µM (active).

Question: For `Cc1cc(=O)[nH]c(=O)[nH]1`, which Potency is on record?
Answer: The Potency was “inactive”.

Question: With `N#CSCSc1nc2ccccc2s1` as the molecule, how does the Potency read?
Answer: Its Potency is “inactive”.

Question: For `CC(=O)Oc1ccc(C2(c3ccc(OC(C)=O)cc3)Oc3ccccc3NC2=O)cc1`, which Potency is on record?
Answer: Its Potency is “inactive”.

Question: Which Potency does the source give for `CCc1c(Br)c(Br)c(Br)c(Br)c1Br` here?
Answer: The Potency was “inactive”.

Question: With `CN1CCN(C2Cc3ccccc3Sc3ccc(Cl)cc32)CC1` (stereo not given) as the molecule, how does the Potency read?
Answer: The Potency was 21.3 µM (active).

Question: Which Potency does the source give for `O=C(Oc1ccccc1)c1cccc(C(=O)Oc2ccccc2)c1` here?
Answer: Its Potency is “inactive”.

Question: With `C=CC(=O)OCCOCC(CC)(COCCOC(=O)C=C)COCCOC(=O)C=C` as the molecule, how does the Potency read?
Answer: Its Potency is “inactive”.

Question: With `Cc1cn[nH]c1` as the molecule, how does the Potency read?
Answer: Its Potency is “inactive”.

Question: Which Potency does the source give for `Oc1ccc(-c2ccc(O)cc2)cc1` here?
Answer: The Potency was “inactive”.
